Reference: PubChem BioAssay AID1650 (Southern Research Specialized Biocontainment Screening …, 2009)
Measured potencies and affinities stand elsewhere. Unmarked numbers belong to inactive results. No rule for the calls is given here.

Assay: mammalian cell viability reduction – secondary assay, cytotoxicity control for West Nile virus antiviral project, dose response (AID 1650)
Conditions: Mammalian host cell viability, cytotoxicity counter-screen; series mostly up to 10 µM; viability: at the top concentration

SMILES	viability
CCCCn1c(=N)n(CC(O)COc2ccc(C)cc2)c2ccccc21 (stereo not drawn)	84.4%
Cc1cccc(C)c1Nc1nc2ccccc2o1	91.1% [at 20 µM]
N#Cc1ccc(-c2ccc(F)cc2)nc1Oc1ccc(Cl)c(Cl)c1	79.6%
COc1ccc2cc(Br)ccc2c1CC(=O)NC1CC(C)(C)NC(C)(C)C1	87.9%
CCOC(=O)c1c(CC(C)C)csc1/N=C/C1=C(O)CCCC1=O	92% [at 20 µM]
O=[N+]([O-])c1cc(-c2nnc(Nc3ccc(O)cc3)c3ccccc23)ccc1N1CCOCC1	73.3% [at 20 µM]
CCCCN(C)CCNC(=S)Nc1ccc2nc(N3CCN(CC)CC3)cc(C)c2c1	83.8%
CN(C)CCCN(C(=O)c1ccc2c(c1)OCCO2)c1nc2ccc(Cl)cc2s1	70.2%
O=c1c(-c2ccccc2)c1-c1ccccc1	80.4%
CCCc1nc([N+](=O)[O-])c(S(=O)(=O)c2ccccc2)n1CC(C)C	92.9% [at 20 µM]
CC1CCN(c2nc3ccc(C(=O)NCCCN4CCCCC4)cc3s2)CC1	81.7% [at 20 µM]
Cc1ccc(/C=C2/Sc3ccc(C(=O)N4CCN(C)CC4)cc3NC2=O)cc1	81.2% [at 20 µM]
CC(=O)Oc1ccc(-c2ccc(C(=O)OCC(=O)N(C)CC(=O)Nc3ccccc3Cl)cc2)cc1	77.2%
CN1CCCC(CC2Oc3ccccc3Sc3ccccc32)C1 (stereo not drawn)	82.1%
Cc1ccc(-c2cc(C(=O)N(C)Cc3cnn(C)c3C)c3cc(Br)ccc3n2)cc1	90.5%
COc1ccc(N=c2oc3ccc(OC)cc3cc2-c2nc3ccccc3[nH]2)cc1	80.5%
CCCc1nc2c(c(=O)c3ccccc3n2C)c(=O)n1C1CCCCCC1	76.9% [at 20 µM]
CN(C)CCCN(C(=O)c1ccc(S(=O)(=O)N2CCCc3ccccc32)cc1)c1nc2ccc(F)cc2s1	84.6% [at 20 µM]
